High-throughput results deposited in PubChem by several laboratories.
Shown are actives, neighbours in structure and some others; about 4.5% of the full set was active somewhere.
Gli-Sufu antag: Gli-Sufu pathway antagonism. AID 588413. inhibition, % at 5 µM. actives 0.74% (n = 340,000). Sufu-KO-LIGHT fibroblasts, Gli luciferase reporter luminescence;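 active = inhibition above about 55%, limit read from the data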;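 also: 0% = DMSO-treated cells and 100% = wells with medium but no cells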
697 NFkB inh: inhibitors of the PMA/ionomycin-induced NF-kB reporter in 697 B cells | 697 B-cell NF-kB luciferase reporter, 16 h | inhibition, % at 4 µM | actives 0.33% (n = 330,000) | AID 435022; in the data active = inhibition above about 35%
Jurkat NFkB inh: lowers PMA/ionomycin-induced NF-kB signal in Jurkat cells | PMA/ionomycin-induced NF-kB luciferase reporter, luminescence | inhibition, % at 4 µM | actives 0.53% (n = 330,000) | AID 435003; in the data active = inhibition above about 50%
Mdm2-MdmX inh: human Mdm2/MdmX binding inhibition; inhibition, % at 8 µM; O15151+Q00987; SaOS-2 split-luciferase Mdm2/MdmX complementation, luminescence; actives 3% (n = 330,000);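 active = inhibition of at least 50% at 8 µM in the primary screen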
Target sequence (O15151 whole entry, looked up): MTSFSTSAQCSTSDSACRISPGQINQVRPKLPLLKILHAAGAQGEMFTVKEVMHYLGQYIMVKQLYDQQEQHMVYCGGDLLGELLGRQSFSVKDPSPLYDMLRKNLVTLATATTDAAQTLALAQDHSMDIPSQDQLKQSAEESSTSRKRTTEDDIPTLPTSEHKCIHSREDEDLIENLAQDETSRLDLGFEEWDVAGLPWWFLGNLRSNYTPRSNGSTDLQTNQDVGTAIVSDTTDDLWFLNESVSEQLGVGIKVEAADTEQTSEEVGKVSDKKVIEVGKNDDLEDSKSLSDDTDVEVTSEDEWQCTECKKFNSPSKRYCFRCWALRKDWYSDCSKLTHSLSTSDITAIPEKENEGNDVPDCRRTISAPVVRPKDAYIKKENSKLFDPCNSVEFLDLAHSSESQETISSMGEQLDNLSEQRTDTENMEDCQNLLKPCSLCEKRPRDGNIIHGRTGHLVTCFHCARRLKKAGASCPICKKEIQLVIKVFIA
Target sequence (Q00987 whole entry, looked up): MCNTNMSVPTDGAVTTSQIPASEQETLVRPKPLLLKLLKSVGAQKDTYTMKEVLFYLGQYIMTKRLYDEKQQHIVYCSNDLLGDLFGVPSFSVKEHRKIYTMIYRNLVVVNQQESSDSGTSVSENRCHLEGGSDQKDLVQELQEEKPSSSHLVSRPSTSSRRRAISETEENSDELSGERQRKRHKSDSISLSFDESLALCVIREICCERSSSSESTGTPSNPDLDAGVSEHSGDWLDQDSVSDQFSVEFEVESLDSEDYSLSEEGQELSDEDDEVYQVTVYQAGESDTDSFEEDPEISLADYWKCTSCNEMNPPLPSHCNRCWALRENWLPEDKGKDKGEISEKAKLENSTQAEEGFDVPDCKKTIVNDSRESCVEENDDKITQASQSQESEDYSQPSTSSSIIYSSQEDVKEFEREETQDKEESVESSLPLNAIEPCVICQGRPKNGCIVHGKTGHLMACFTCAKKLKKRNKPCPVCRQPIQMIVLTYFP
CSC inhib: cancer stem cell inhibition; cancer stem cell-like cells viability, luminescence; inhibition, % at 7.5 µM; actives 1.1% (n = 300,000); in the data active = inhibition above about 75%; inconclusive = no clear call, values can overlap the other calls; tested in HMLE shEcad cells
Beta cell apopt: beta cell apoptosis inhibition. INS-1E cytokine-induced death, ATP luminescence, 48 h; percent of positive-control rescue, neutral wells zero. protection from apoptosis, % (concentration not given with the values). actives 0.8% (n = 300,000);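 active = Every replicate reaches about 75%, or at least half do and their mean reaches it too, limit read from the data; inconclusive = At least half of replicates reach the limit but their mean does not; inactive = Under half of replicates reach the limit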;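 also: 0% = cytokine-treated negative control wells and 100% = positive control rescue; higher means more ATP so stronger rescue from cytokine killing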
Mdm2 MdmX conf: human Mdm2/MdmX binding inhibition, confirmed | shares compounds with Mdm2-MdmX inh | luminescent assay | inhibition, % at 8 µM | actives 55% (n = 10,000); in the data active = inhibition above about 40%
Full FLuc ctr: inhibits full-length luciferase, flagging false Mdm2/MdmX hits. inhibition, % at 8 µM. AID 504607. actives 77% (n = 6,200). SaOS-2 full-length luciferase counterscreen, luminescence. shares compounds with Mdm2-MdmX inh;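 active = mean inhibition at 8 µM reaching about 37%, which flags the compound as non-specific, limit read from the data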;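 also: p53-null SaOS-2 cells with luciferase driven by a doxycycline-inducible promoter; compound on cells about two nights before reading with doxycycline added after day one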
Starred values were filed as active, the others as inactive; ? = inconclusive; / = not tested or not shown.

SMILES	Gli-Sufu antag	697 NFkB inh	Jurkat NFkB inh	Mdm2-MdmX inh	CSC inhib	Beta cell apopt	Mdm2 MdmX conf	Full FLuc ctr
CCOc1ccc(Oc2c(/C=N/NC(=O)COc3ccccc3OC)c(C)nn2-c2ccccc2)cc1	37	-12	4	56*	17	8	1	/
Cc1ccc(S(=O)(=O)NCc2ccc3c(c2)cc(C)n3C)cc1	-10	8	1	16	-7	4	/	/
C[C@H]1CN([C@@H](C)CO)C(=O)Cc2cc(NC(=O)CCC(F)(F)F)ccc2O[C@H]1CN(C)S(C)(=O)=O	-9	19	-129	1	/	1	/	/
CC[C@]12c3[nH]c4ccc(Cl)cc4c3CCN1C(=O)[C@@H](CC(=O)NCCCn1ccnc1)C[C@@H]2C(=O)N1CCN(C(=O)c2ccco2)CC1	3	23	/	-8	/	/	/	/
COC(=O)[C@]1(Cc2ccccc2)N[C@H](c2ccc(-c3ccc(Cl)c(Cl)c3)cc2)[C@@H]2C(=O)N(C)C(=O)[C@@H]21	3	7	22	56*	6	1	51*	82*
O=C(c1ccccc1)c1cnc(Nc2ccc(Cl)c(Cl)c2)s1	-45	-12	-9	71*	-14	-1	6	/
N/C(=N\c1nc2ccccc2o1)NC(=O)c1ccc(F)cc1	-27	-46	-31	67*	4	12	8	/
NC(N)=NC(N)=Nc1ccc2ccccc2c1	5	-6	11	13	-6	-7	/	/
COc1cc2nc(=S)n3[nH]c(COc4ccccc4C)nc3c2cc1OC	7	-1	9	4	14	-3	/	/
COc1ccc(C(=O)N/N=C(/C)c2cccc(NC(=O)c3ccccc3F)c2)cc1	-19	7	-21	53*	/	7	5	/
Cc1ccnc(NC(=O)c2ccc(OCc3c(C)noc3C)cc2)c1	-20	-82	-65	-25	/	/	/	/
OC(COc1ccc(CNCCc2ccccc2F)cc1)CN1CCCCC1 (stereo not given)	11	10	48	55*	103*	3	40*	54*
O=C(NCc1ccccc1)C1=C[C@H](c2csc3ccccc23)C[C@H](OCc2ccc(CO)cc2)O1	18	-137	-18	54*	14	24	37	59*
C=CCOc1ccc(-c2nc3c(c(=O)[nH]c(=O)n3CCCC)n2C)cc1Br	14	-9	13	70*	6	5	-3	/
COC(=O)c1c(NC2=NS(=O)(=O)c3ccccc32)sc2c1CCC(C(C)(C)C)C2 (stereo not given)	14	/	/	/	/	/	/	/
Cc1c(Nc2cc(Cl)c3nonc3c2[N+](=O)[O-])c(=O)n(-c2ccccc2)n1C	45	10	18	99*	/	/	98*	57*
CCN(CC)CCOc1ccc(/C(=C(\Cl)c2ccccc2)c2ccccc2)cc1	4	-14	-9	69*	103*	44	30	/
CCCCC(=O)NC(c1ccc(OC)c(OC)c1)c1c(O)ccc2ccccc12 (stereo not given)	5	-6	-2	-7	-15	-8	/	/
Cc1cccc(OCC(=O)NCc2ccccc2)c1	3	1	4	9	-4	-27	/	/
Cc1ccc(-c2csc3ncnc(SCC(=O)c4ccc5c(c4)OCCO5)c23)cc1	5	2	-13	20	-2	6	/	/
O=[N+]([O-])c1cc(C(F)(F)F)ccc1Sc1ccc2ccccc2n1	6	-5	1	-20	14	-1	/	/
Cc1cc(C)c(OCCCCNCc2ccccc2)c(Cl)c1	3	-4	2	51*	51	3	40*	68*
CC(C)N(C(=O)[C@H]1CC(CC(=O)NCC23CC4CC(CC(C4)C2)C3)C(=O)N2CCc3c([nH]c4ccccc34)[C@]12C)C(C)C (stereo not given in full)	1	11	8	59*	/	/	15	/
CC(=O)Nc1ccc(NC(=O)c2ccc(COc3ccccc3)cc2)cc1	-3	-22	-14	-10	-8	2	/	/
COc1ccc(-n2cc(-c3ccccc3)c3c(N4CCOCC4)ncnc32)cc1	15	22	39	74*	102*	9	62*	80*
SMILES	Gli-Sufu antag	697 NFkB inh	Jurkat NFkB inh	Mdm2-MdmX inh	CSC inhib	Beta cell apopt	Mdm2 MdmX conf	Full FLuc ctr
Cc1cccc(-n2ncc3c(N(CCO)CCO)ncnc32)c1	-44	-24	-55	-20	-3	/	/	/
COc1cc(OC)c2c(-c3cccc(-c4ccc(C(C)=O)cc4)c3)cc(=O)oc2c1	12	-36	/	69*	/	/	68*	71*
COc1ccccc1-c1cc(C(F)(F)F)nc(S(=O)(=O)CCCC(=O)Nc2cc(C)on2)n1	1	-239	27	100*	-2	7	99*	33
COc1cc(NC(=O)c2ccccc2F)ccc1NC(=O)c1cc2ccccc2o1	-26	-34	-8	68*	38	22	32	63*
N#CC(C(=O)Nc1ccc(Cl)c(Cl)c1)=C1Nc2ccccc2N1	-14	-12	3	59*	19	14	31	37*
Cc1ccc(C(C)C)c(OCCNCCc2ccccc2)c1	25	-63	-5	51*	56	36	26	/
CCOC(=O)c1ccc(NC(=O)Cn2ncc(Cl)c(Cl)c2=O)cc1	1	-6	27	89*	90*	8	100*	51*
O=C(NNC(=O)c1ccccc1OCc1ccc(F)cc1)c1ccccc1O	24	-31	17	69*	6	87*	73*	31
Cc1ccc(-c2nc3cccnc3s2)cc1NC(=O)C1c2ccccc2Oc2ccccc21	12	-31	-3	70*	/	/	10	/
Cc1cccc(Nc2nc(N)c([N+](=O)[O-])c(NCc3ccccc3)n2)c1	22	-14	8	52*	61	/	33	/
CN(C)C/C=C/C(=O)Nc1cccc(-c2c[nH]c3ncnc(Oc4ccc(NC(=O)CC(=O)Nc5ccc(F)cc5)cc4F)c23)c1	-5	18	-8	68*	/	-16	2	/
O=C(Nc1nnc(-c2cccs2)s1)c1cccc(F)c1	-5	-31	-54	-56	3	1	/	/
CCCCc1nc2cc(C(=O)N(C)C3CCOCC3)ccc2o1	-37	-148	-77	-32	8	-5	/	/
